The text below walks through data of PubChem BioAssay (NCATS).

In assay [1] the target is Cellular tumor antigen p53 (Homo sapiens) (UniProt P04637). Briefly: Primary qHTS for small molecule compounds that upregulate eGFP-tagged delta133p53alpha (in N-terminal) cells. (AID 2060322). Further: nearly all actives have a fitted effect of over 75% in size.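 On activation: series mostly up to about 56 µM; 0% = DMSO vehicle and 100% = reference activator.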 The conditions noted are these: NCI-H358 eGFP-delta133p53alpha fluorescence, 24 h; activation: active compounds read high. Put shortly:
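NCI-H358 cells pre-induced 24 h with 10 ng/ml doxycycline to express N-terminal eGFP-delta133p53alpha, then dosed 24 h at 37C without doxycycline; fixed, Hoechst-stained, GFP intensity by laser scanning cytometry, normalized to DMSO (0%) and 57.5 uM 5-azacytidine (100%).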

The nature of assay [2]: BET inhibitor-based combinations targeting novel dependencies in MECOM-rearranged (r) AML: SET-2 cell line (AID 2202231). Further: nearly all actives have a fitted effect of over 35% in size.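 On viability: plate controls were DMSO treated cells for no effect and wells without cells for full effect.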 The conditions noted are these: SET-2 AML cells viability, CellTiter-Glo luminescence, 48 h; viability: active compounds read low, concentration not given here. Put shortly: (§1)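 Here, 11-point titrations of each agent were applied to 500 seeded cells and incubated 48 hr; CellTiter-Glo signal, scaled against DMSO and empty wells, was integrated as AUC, then Z-scored within the individual line.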

Assay [3] can be described thus: BET inhibitor-based combinations targeting novel dependencies in MECOM-rearranged (r) AML: OCI-AML3 cell line (AID 2202232). Further: nearly all actives have a fitted effect of over 35% in size. The conditions noted are these: Potency: OCI-AML3 viability. The method in brief:
as §1

Assay [4] can be described thus: BET inhibitor-based combinations targeting novel dependencies in MECOM-rearranged (r) AML: MV-4-11 cell line (AID 2202233). Further: nearly all actives have a fitted effect of over 45% in size. Put shortly:
(§2)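 Normalized to DMSO and empty-well controls, the luminescence data from CellTiter-Glo after 48 hr drug exposure were fitted across 11 concentrations. Reported metrics are area under the dose-response curve and its Z-transformed form.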

Assay [5] in a line: BET inhibitor-based combinations targeting novel dependencies in MECOM-rearranged (r) AML: HNT-34 cell line (AID 2202234). Further: nearly all actives have a fitted effect of over 35% in size. Put shortly: as §2
Assay [6] can be described thus: BET inhibitor-based combinations targeting novel dependencies in MECOM-rearranged (r) AML: UCSD-AML1 cell line (AID 2202235). Further: nearly all actives have a fitted effect of over 40% in size. The method in brief: as §2
A short description of assay [7]: BET inhibitor-based combinations targeting novel dependencies in MECOM-rearranged (r) AML: AML-191 cell line (AID 2202236; further: nearly all actives have a fitted effect of over 35% in size). The method in brief:
as §1

A short description of assay [8]: BET inhibitor-based combinations targeting novel dependencies in MECOM-rearranged (r) AML: AML-194 cell line (AID 2202237; further: nearly all actives have a fitted effect of over 40% in size). The method in brief:
as §1

Values joined by “and” are separate entries in the source; they are usually repeats but may differ in a detail not shown here. Equal entries are not always repeated. Records with an inconclusive call do not appear. Values without a mark were called inactive. Active and inactive are the calls of the source. The call rests on the fitted dose curve; in most records, active means well fitted curve in the direction sought with a large enough effect; inconclusive means small, poorly fitted or top-dose-only effect, or another doubt; inactive means no such curve, though single readings can be large; an effect the other way counts as inactive or inconclusive.
Potency means the concentration at half of the fitted maximal effect.

Cellular tumor antigen p53 (Homo sapiens), sequence (P04637 whole entry, looked up): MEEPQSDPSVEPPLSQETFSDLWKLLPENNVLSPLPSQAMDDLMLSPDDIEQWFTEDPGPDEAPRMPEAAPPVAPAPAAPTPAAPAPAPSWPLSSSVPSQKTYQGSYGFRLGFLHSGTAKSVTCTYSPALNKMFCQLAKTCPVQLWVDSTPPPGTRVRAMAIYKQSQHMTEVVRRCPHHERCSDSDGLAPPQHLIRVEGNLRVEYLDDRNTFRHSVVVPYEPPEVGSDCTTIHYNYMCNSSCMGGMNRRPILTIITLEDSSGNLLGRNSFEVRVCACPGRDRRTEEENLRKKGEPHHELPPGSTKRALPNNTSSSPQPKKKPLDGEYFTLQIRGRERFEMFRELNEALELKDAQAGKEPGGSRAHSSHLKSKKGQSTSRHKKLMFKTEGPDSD

For `C[N+]1(C)[C@@H]2CC(OC(=O)[C@H](CO)c3ccccc3)C[C@H]1[C@@H]1O[C@@H]12` (some centres undefined), in assay [1], the activation was -7.53%. For the same molecule, the viability in assay [2] was 116%. In addition, the Potency result in assay [3], in assay [4], in assay [5], in assay [6], in assay [7] and in assay [8] was “inactive” throughout.

As to `CCCc1cc(=O)[nH]c(=S)[nH]1`, in assay [1], the activation is -13.4% and -2.19%. Further, the viability in assay [2] is 110%. In addition, the Potency result in assay [3], in assay [4], in assay [5], in assay [6], in assay [7] and in assay [8] was “inactive” throughout.

For `CC(=O)O[C@H]1C[C@@H]2CC[C@H]3[C@H]4C[C@H]([N+]5(C)CCCCC5)[C@@H](OC(C)=O)[C@@]4(C)CC[C@@H]3[C@@]2(C)C[C@H]1[N+]1(C)CCCCC1`, the activation in assay [1] was 5.41%. Moreover, the viability in assay [2] is 114%. Further, the Potency result in assay [3], in assay [4], in assay [5], in assay [6], in assay [7] and in assay [8] was “inactive” throughout.

In the case of `C[C@]12C=CC(=O)C=C1CC[C@@H]1[C@@H]2[C@@H](O)C[C@@]2(C)[C@H]1CC[C@]2(O)C(=O)CO`, the activation in assay [1] is -4.18%. In addition, the viability in assay [2] was 103%. Further, the Potency entry in assay [3], in assay [4], in assay [5] and in assay [6] was “inactive” each time. In addition, the Potency in assay [7] was 0.372 µM (active); in assay [8] it was 1.18 µM (active).

As to `CNC[C@H](O)[C@@H](O)[C@H](O)[C@H](O)CO`, the activation in assay [1] is -10%. Besides, the viability in assay [2] was 121%. For the same molecule, the Potency result in assay [3], in assay [4], in assay [5], in assay [6], in assay [7] and in assay [8] was “inactive” in each case.

Turning to `Cc1ncc([N+](=O)[O-])n1CC(C)O` (centres undefined), in assay [1], the activation was 12.6% and -16.1%. In assay [2], the viability was 124%. Moreover, the Potency result in assay [3], in assay [4], in assay [5], in assay [6], in assay [7] and in assay [8] was “inactive” throughout.

Take `CCN1CCN(CC(=O)Nc2ccc(-c3cccc4c(=O)cc(N5CCOCC5)oc34)c3sc4ccccc4c23)CC1`: the activation in assay [1] was -18.4%. Further, the Potency in assay [2] is 8.11 µM (active); in assay [3], 2.57 µM (active); in assay [4], 1.44 µM (active); in assay [5], 5.74 µM (active); in assay [6] it was 2.57 µM (active); in assay [7], 5.74 µM (active). In assay [8], the Potency was 3.23 µM (active).

With `Cc1cnc(C(=O)O)c[n+]1[O-]`, the activation in assay [1] was -19.2%. The viability in assay [2] was 122%. Further, the Potency entry in assay [3], in assay [4], in assay [5], in assay [6], in assay [7] and in assay [8] was “inactive” throughout.

Turning to `Cc1ccsc1C(=CCCN1CCC[C@@H](C(=O)O)C1)c1sccc1C`, in assay [1], the activation is -19.8%. For the same molecule, in assay [2], the viability is 112%. Moreover, in assay [3], the Potency was 0.468 µM (active). The Potency entry in assay [4], in assay [5], in assay [6], in assay [7] and in assay [8] was “inactive” in each case.

For `CC(=O)OC[C@@H]1O[C@@H](n2ccc(=O)[nH]c2=O)[C@H](OC(C)=O)[C@H]1OC(C)=O`, in assay [1], the activation is 5.73%. The viability in assay [2] was 108%. In addition, the Potency result in assay [3], in assay [4], in assay [5], in assay [6], in assay [7] and in assay [8] was “inactive” each time.

Take `Nc1cccc2c1C(=O)N(C1CCC(=O)NC1=O)C2=O` (centres undefined): in assay [1], the activation was 28.8%. In addition, the viability in assay [2] is 112%. The Potency entry in assay [3], in assay [5], in assay [6], in assay [7] and in assay [8] was “inactive” throughout. The Potency in assay [4] was 0.0013 µM (active).

For the molecule `COc1cc(C)c(Sc2cnc(NC(=O)c3ccc(CNC(C)C(C)(C)C)cc3)s2)cc1C(=O)N1CCN(C(C)=O)CC1` (centres undefined), the Potency in assay [1] was 43.2 µM (active); in assay [2] it was 23.5 µM (active); in assay [3], 14.8 µM (active); in assay [4], 4.17 µM (active); in assay [5], 16.6 µM (active); in assay [6] it was 14.8 µM (active). Moreover, the figures for the Potency in assay [7] and in assay [8] were 14.8 µM (active) and 11.8 µM (active), respectively.

`Cc1cn([C@@H]2C[C@@H](O)[C@H](CO)O2)c(=O)[nH]c1=O`: in assay [1], the activation was -12.7%. Moreover, the viability in assay [2] is 103%. Further, the Potency result in assay [3], in assay [4], in assay [5], in assay [6], in assay [7] and in assay [8] was “inactive” throughout.

For `COc1ccc2nc3cc(Cl)ccc3c(Nc3cc(CN4CCCC4)c(O)c(CN4CCCC4)c3)c2n1`, in assay [1], the activation was 55.3%. The Potency was 7.42 µM (active) in assay [2]; 7.42 µM (active) in assay [3]; 4.68 µM (active) in assay [4]; 11.8 µM (active) in assay [5]; 8.33 µM (active) in assay [6]; 10.5 µM (active) in assay [7]. Besides, in assay [8], the Potency is 10.5 µM (active).

Turning to `O=S(=O)(O)CCSSCCS(=O)(=O)O`, the activation in assay [1] is -2.01%. In assay [2], the viability was 104%. In addition, the Potency entry in assay [3], in assay [4], in assay [5], in assay [6], in assay [7] and in assay [8] was “inactive” each time.

Consider `O=C1C[C@@H](c2ccc(O)cc2)Oc2cc(O)cc(O)c21`, for which the activation in assay [1] was -17.7%. In assay [2], the viability is 109%. Also, the Potency result in assay [3], in assay [4], in assay [5], in assay [6], in assay [7] and in assay [8] was “inactive” in each case.

In the case of `CN1C(=O)c2sccc2N(C)c2nc(Nc3ccc(S(N)(=O)=O)cc3)ncc21`, the activation in assay [1] was -6.75%. Further, the Potency is 6.61 µM (active) in assay [2]; 1.66 µM (active) in assay [3]; 1.05 µM (active) in assay [4]; 0.934 µM (active) in assay [5]; 2.35 µM (active) in assay [6]; 3.72 µM (active) in assay [7]. The Potency in assay [8] is 2.35 µM (active).

In the case of `OC(Cn1cncn1)(Cn1cncn1)c1ccc(F)cc1F`, the activation in assay [1] is 6.21% and 14.6%. For the same molecule, the viability in assay [2] is 116%. Also, the Potency result in assay [3], in assay [4], in assay [5], in assay [6], in assay [7] and in assay [8] was “inactive” throughout.
